# Values joined by “and” are separate entries in the source; they are usually repeats but may differ in a detail not shown here. Identical values can stand only once. Out of some 31,000 compounds screened, about 360 (1.2%) were called active. Where a call stands in place of a potency, no number is given. Inconclusive results (about 8%) are left out. Calls come from the whole dose curve. The sample as a whole holds a higher share of actives than the screen did.
# Biological target: Polyprotein P1234 (Chikungunya virus (strain S27-African prototype)) (UniProt Q8JUX6)
# Experiment: Primary qHTS for inhibitors of NSP2Pro chikungunya virus (CHIKV); note: nearly all actives have a fitted effect of over 60% in size
# Details: FRET peptide cleavage, fluorescence 1 h; series mostly up to 24.9 µM
# Source text: PI: Natalia J. Martinez Ph.D. National Center for Advancing Translational Sciences (NCATS), National Institute of Health (NIH), Rockville, Maryland Chikungunya virus (CHIKV) is a mosquito-borne RNA virus that has emerged as one of the most important global arboviral threats in the last decade. Although the first CHIKV vaccine has recently been FDA approved for use in healthy adults at increased risk, to date, there are no available antiviral drugs for CHIKV infection. CHIKV nsP2 protease plays a crucial role in the processing of the viral polypeptide precursor to release enzymes required for viral replication, thus making it a promising drug target for antiviral discovery. Here, we established a high-throughput pipeline to identify small molecule inhibitors of nsP2 proteolytic activity. The pipeline is composed of a suite of 1,536-well in vitro assays to support quantitative high-throughput (qHTS) screening campaigns. Specifically, we developed a fluorescence resonance energy transfer (FRET)-based assay using a fluorogenic peptide substrate encompassing an endogenous cleavage site and purified recombinant protease domain (nsP2pro). Using this assay, we interrogated ~37,000 small molecules, including those in drug repurposing libraries as well as chemically diverse and medicinal chemistry-friendly compounds. Hits were selected for follow-up validation against full-length nsP2 and an additional peptide. FRET-based 1,536-well assays for papain, hepatitis C virus NS3-4A, and human furin proteases were implemented to characterize compound selectivity. […] Novel compounds were identified to be potential nsP2 inhibitors and molecular docking analyses were performed to explain the binding mode of selected hits. In vitro antiviral activity was evaluated for a subset of compounds using a high-throughput CHIKV infection assay. To our knowledge, the pipeline presented here is unprecedented for CHIKV antiviral discovery research.
# PROTOCOL TABLE (as described by Inglese J, Shamu CE and Guy RK. 2007) SEQUENCE No. (e.g., 1, 2, 3, etc.); […] (e.g., Cells, Incubation, Reagent, etc.); VALUE; DESCRIPTION. 1; Control / Compound; 20 nL; Echo 655 acoustic dispenser, Greiner 1536-well solid bottom black plate. 2; Enzyme; 4 uL; BioRAPTR FRD liquid dispenser (Beckman Coulter). 3; Incubation; 15 min; room temperature. 4; Reagent; 4 uL; 2.5 uM Peptide 2 substrate. 5; Incubation; 1 hr; room temperature. 6; Detection; Fluorescence; WiewLux microplate reader (PerkinElmer), 525 nm excitation, 598/25 nm emission. NOTES (numbers refer to sequence numbers above). 1. Briefly, 20 nL DMSO, positive control ZnAc (20nM final concentration), and test compounds were transferred into a 1,536-well solid bottom black plate (789176-F, Greiner One) via Echo 655 acoustic dispenser (Beckman Coulter). For primary screens, compounds were tested at 7 concentrations, 1:3 dilution points ranging from 25 uM to 34 nM. Follow-up confirmatory screens were carried out at 11 concentrations, 1:3 dilution points from 25 uM to 0.42 nM. 2. Four uL nsP2pro enzyme mix (150 nM final concentration) in 10 mM Tris-HCl pH 8.0 with 0.01% Tween 20 assay buffer was dispensed into the plate using a BioRAPTR FRD liquid dispenser (Beckman Coulter). 3. The plate was incubated at room temperature (protected from light) for 15 min 4. Four microliter of peptide 2 substrate (2.5 uM final concentration) in assay buffer was added to the plate. 5. After 1 hour, plates were immediately read on a ViewLux high-throughput CCD imager (Exposure = 10 sec, Gain = High, Speed = Slow, Binning = 2X). The above assay was also incorporated in the NCATS HTS facility41, which allowed for robotic liquid and compound dispensing, microplate handling, and fluorescence reading.. REFERENCE: Inglese J, Shamu CE and Guy RK, Reporting data from high throughput screening of small molecule libraries, Nature Chemical Biology, 2007, 3(8): 438-441. doi.org/10.1038/nchembio0807-438.
# Potency is the fitted concentration of half-maximal effect.
# Polyprotein P1234 (Chikungunya virus (strain S27-African prototype)), sequence (Q8JUX6 whole entry, looked up): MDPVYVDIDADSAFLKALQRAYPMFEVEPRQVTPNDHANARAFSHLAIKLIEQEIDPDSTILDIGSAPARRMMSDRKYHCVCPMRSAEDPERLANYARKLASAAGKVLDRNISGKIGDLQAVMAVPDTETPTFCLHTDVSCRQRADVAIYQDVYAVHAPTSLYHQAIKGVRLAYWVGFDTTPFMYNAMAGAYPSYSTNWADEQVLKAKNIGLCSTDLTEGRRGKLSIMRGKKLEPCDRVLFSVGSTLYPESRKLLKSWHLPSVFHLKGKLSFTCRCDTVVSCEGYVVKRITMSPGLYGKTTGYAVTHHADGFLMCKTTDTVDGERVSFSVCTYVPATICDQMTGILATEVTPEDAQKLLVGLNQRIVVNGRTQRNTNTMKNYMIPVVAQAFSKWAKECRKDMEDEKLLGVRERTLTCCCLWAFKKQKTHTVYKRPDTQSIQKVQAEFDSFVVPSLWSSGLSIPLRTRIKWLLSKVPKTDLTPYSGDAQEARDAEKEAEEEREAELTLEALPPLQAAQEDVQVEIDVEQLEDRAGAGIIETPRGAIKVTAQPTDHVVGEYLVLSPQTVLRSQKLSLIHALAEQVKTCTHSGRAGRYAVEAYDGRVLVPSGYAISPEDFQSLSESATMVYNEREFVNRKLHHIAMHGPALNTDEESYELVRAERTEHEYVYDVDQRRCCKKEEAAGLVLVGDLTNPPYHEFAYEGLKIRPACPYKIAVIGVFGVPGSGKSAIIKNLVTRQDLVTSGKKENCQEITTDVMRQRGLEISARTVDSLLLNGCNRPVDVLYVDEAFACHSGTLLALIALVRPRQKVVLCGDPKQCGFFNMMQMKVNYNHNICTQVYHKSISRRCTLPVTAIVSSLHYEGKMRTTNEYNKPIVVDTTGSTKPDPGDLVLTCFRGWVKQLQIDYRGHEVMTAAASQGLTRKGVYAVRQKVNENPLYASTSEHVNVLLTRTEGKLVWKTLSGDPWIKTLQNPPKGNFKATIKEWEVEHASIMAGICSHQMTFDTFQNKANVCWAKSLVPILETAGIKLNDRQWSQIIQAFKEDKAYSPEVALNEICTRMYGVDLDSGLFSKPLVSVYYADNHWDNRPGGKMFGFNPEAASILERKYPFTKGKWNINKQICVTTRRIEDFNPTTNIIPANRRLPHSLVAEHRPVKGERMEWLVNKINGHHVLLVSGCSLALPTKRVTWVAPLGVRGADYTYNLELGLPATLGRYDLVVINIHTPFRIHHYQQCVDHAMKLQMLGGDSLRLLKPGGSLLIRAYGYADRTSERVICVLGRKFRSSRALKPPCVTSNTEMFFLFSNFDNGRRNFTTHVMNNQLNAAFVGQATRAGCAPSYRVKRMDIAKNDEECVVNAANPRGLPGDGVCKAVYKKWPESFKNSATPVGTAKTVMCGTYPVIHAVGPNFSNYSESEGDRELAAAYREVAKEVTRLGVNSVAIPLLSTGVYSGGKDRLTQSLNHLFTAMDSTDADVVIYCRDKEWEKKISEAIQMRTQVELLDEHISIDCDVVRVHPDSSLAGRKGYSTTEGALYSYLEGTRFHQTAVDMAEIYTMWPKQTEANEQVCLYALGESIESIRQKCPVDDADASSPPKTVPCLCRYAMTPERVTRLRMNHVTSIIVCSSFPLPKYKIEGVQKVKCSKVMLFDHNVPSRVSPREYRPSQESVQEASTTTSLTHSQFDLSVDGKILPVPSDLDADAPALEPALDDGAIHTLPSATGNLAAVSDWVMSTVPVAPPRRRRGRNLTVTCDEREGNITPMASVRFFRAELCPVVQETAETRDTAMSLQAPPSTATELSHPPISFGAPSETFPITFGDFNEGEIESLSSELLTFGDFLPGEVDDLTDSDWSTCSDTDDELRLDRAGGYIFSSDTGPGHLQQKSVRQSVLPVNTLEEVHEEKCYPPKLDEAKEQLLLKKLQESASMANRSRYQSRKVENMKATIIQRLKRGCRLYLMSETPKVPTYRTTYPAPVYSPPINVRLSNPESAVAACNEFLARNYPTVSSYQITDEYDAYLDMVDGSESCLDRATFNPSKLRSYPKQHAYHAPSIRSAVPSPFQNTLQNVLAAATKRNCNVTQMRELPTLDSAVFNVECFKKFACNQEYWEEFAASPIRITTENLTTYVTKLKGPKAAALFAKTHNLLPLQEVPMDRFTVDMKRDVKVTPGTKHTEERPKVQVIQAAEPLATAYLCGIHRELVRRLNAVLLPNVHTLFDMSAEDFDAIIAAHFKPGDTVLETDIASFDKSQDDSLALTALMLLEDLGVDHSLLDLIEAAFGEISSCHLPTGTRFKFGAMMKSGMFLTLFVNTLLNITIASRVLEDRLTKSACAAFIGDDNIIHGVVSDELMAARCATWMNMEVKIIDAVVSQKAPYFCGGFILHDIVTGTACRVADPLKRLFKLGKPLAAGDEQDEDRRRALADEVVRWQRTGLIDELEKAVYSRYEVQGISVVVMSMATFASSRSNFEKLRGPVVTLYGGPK
row,SMILES,Potency
1,CC(C)(O)c1ccc2c(c1)C(=O)CC1[C@](C)(CO)CCC[C@]21C (stereo partly drawn),inactive
2,CCc1ccc(NC(=O)C(=O)NNC(=O)Cc2ccc(Cl)c(Cl)c2)cc1,inactive
3,Cc1ccc(C2CCN(C(=O)c3cnn(-c4ccccc4Cl)c3C3CCN(C(=O)OC(C)(C)C)CC3)C2)cc1 (stereo not drawn),inactive
4,COc1ccc2oc(=O)c(-c3cn4c(n3)sc3cc(OC)ccc34)cc2c1,inactive
5,Cc1ccc(Cl)cc1NC(=O)/C(C#N)=C\c1cn(Cc2ccc(F)cc2)c2ccccc12,inactive
6,CC(C)Nc1ncc(C(=O)NC2CCCN(CCc3ccccc3)C2)cn1 (stereo not drawn),inactive
7,COc1cc(C(C)=O)ccc1O[C@@H]1O[C@H](CO[C@@H]2OC[C@@H](O)[C@H](O)[C@H]2O)[C@@H](O)[C@H](O)[C@H]1O,inactive
8,CCN(CC)c1cc(CCC(=O)NCc2cc(F)ccc2F)ccn1,inactive
9,Cc1ccc(-c2ccccc2CN2CCN([S+](=O)([O-])c3cccc(C(F)(F)F)c3)CC2)cc1Cl,inactive
10,CCOc1ccc(NC(=O)Cn2c(C)ccc(C#N)c2=O)cc1,inactive
11,O=C(Nc1nc(-c2ccccc2)cs1)c1ccncc1NS(=O)(=O)c1ccc(-c2ccccc2)cc1,inactive
12,CN(C)c1cccc(-c2cnc(Nc3cnccn3)c3c2CCO3)c1,inactive
13,Cc1cn2nc(C(=O)NC3CCCC3)cc2c(N2CCSCC2)n1,inactive
14,O=C(NCC(c1ccc2c(c1)OCO2)N1CCN(c2ccccc2)CC1)C(=O)Nc1ccccc1F (stereo not drawn),inactive
15,CN1CCCN(C(=O)CN2CC3CC(C2)[C@H]2CCCC(=O)N2C3)CC1 (stereo partly drawn),inactive
16,COc1cc(OC)c(NC(=O)c2ccc(Cc3cc4c(cc3C)C(C)(C)CCC4(C)C)o2)c(OC)c1,11.1 µM (active)
17,OCC1(CCCc2ccccc2)CCCNC1 (stereo not drawn),inactive
18,Cc1cc(C(=O)NC2CC(c3cc(=O)[nH]cn3)C2)cc(S(N)(=O)=O)c1C (stereo not drawn),inactive
19,CC1CCN(S(=O)(=O)c2ccc3c(ccn3CCC(=O)NCc3ccc(N(C)C)cc3)c2)CC1,inactive
20,Cc1ccc(Cl)cc1NC(=O)C1CCCN(c2cnccn2)C1 (stereo not drawn),inactive
21,O=c1cc(-c2cccnc2)oc2c(-c3cccc(CO)c3)nccc12,inactive

row,SMILES,Potency
1,Cc1nn(Cc2ccccc2)c(C)c1[C@@H]1C=C[C@@H](NC(=O)NC(C)C)C1,14.1 µM (active)
2,COC(=O)c1ccccc1NC(=O)c1ccc(COc2ccccc2Cl)o1,inactive
3,CC1(C)[C@H](Cc2cc(-c3ccccc3)on2)C[C@@H]1NCC1CC1,inactive
4,C=C1C(=O)OC2C=C(C)CC/C=C(\CO)CC(O)C12 (stereo not drawn),inactive
5,CCN(c1ncnc2c1cnn2-c1ccc(C)cc1)C1CCCCC1,inactive
6,CC(C)c1nccn1CCCNc1nc(-c2ccncc2)nc2c1cnn2C,inactive
7,COc1ccc(CNC(=O)c2cc3c(s2)CN(C2CC2)C3)cc1OC,inactive
8,CCOc1ccc(N(Cc2ccccc2)C(=O)c2nc(S(C)(=O)=O)ncc2Cl)cc1,5.01 µM (active)
9,Cc1cnc(C(=O)N[C@H]2CCCCC/C=C\[C@@H]3C[C@@]3(C(=O)NS(=O)(=O)C3CC3)NC(=O)[C@@H]3C[C@@H](Oc4nc5ccccc5c5ccccc45)CN3C2=O)cn1,inactive
10,CN1CCN(C(=O)c2ccc(-c3cnc4c(O)ccc(C(=O)O)c4c3)cc2)CC1,inactive
11,Cc1nc(C)c(-c2ccc3ncnc(NCc4ncc[nH]4)c3c2)s1,inactive
12,COc1ccc(NC(=O)Cn2c(=O)n(CCC(C)C)c(=O)c3cccnc32)cc1Cl,inactive
13,Fc1cc(Nc2nc(-c3ccncc3)nc3ccccc23)ccc1N1CCCCC1,inactive
14,CS(=O)(=O)c1ccc(OC[C@H]2C[C@@H](NC(=O)c3ccccc3)[C@H](O)[C@@H]2O)cc1,inactive
15,COc1cccc(Nc2ccc(N3CCN(C(C)=O)CC3)cc2)c1OC,inactive
16,NC(=O)CN1CC2(CCC1=O)CCN(C[C@@H](O)CO)CC2,inactive
17,CCOC(=O)N1CCc2c(sc3c2c(=O)n(Cc2ccccc2)c(=O)n3CC(=O)Nc2cccc(C)c2)C1,inactive
18,COc1ccc(-c2ccccc2C(=O)NCC#N)nn1,inactive
19,Cc1ccc(CN(C(=O)c2ccccc2[N+](=O)[O-])c2ccccn2)cc1,inactive
20,Cc1ccsc1C(=O)C1CCCN(Cc2ccc(OC(C)C)c(CO)c2)C1 (stereo not drawn),inactive
21,Cc1ccc(-c2ccc(=O)n(CCNC(C)c3ccco3)n2)cc1 (stereo not drawn),inactive

row,SMILES,Potency
1,O=C(CSc1oc(-c2ccc(F)cc2)nc1S(=O)(=O)c1ccc(Br)cc1)NC1CCCCC1,inactive
2,Cc1nc(C(=O)N2CCn3nc(Cc4ccccc4)cc3C2)cs1,inactive
3,CC(Nc1ncnc2ccc(-c3ccc4c(c3)OCO4)cc12)c1ccco1 (stereo not drawn),inactive
4,CNC(=O)[C@@H]1C[C@@H](O)CN1C1CCN(C(=O)C2(c3ccccc3)CC2)CC1,inactive
5,CCc1noc(-c2cn(C3CCN(C(=O)C4(c5ccccc5)CC4)C3)nn2)n1 (stereo not drawn),inactive
6,N#CSc1cc(SC#N)c(N)nc1N,664 nM (active) and 351 nM (active) and 1.24 µM (active)
7,O=C(NCC(c1ccco1)S(=O)(=O)c1cccs1)c1ccc(F)cc1 (stereo not drawn),inactive
8,COc1ccc(OC)c(NC(=O)C2CCCN(S(=O)(=O)c3ccc4c(c3)CCCC(=O)N4)C2)c1 (stereo not drawn),inactive
9,Clc1ccccc1CSc1nncn2c1cc1occc12,inactive
10,Oc1ccc2c3c1O[C@H]1c4[nH]c5c(N=C=S)cccc5c4C[C@@]4(O)[C@@H](C2)N(CC2CC2)CC[C@]314,inactive
11,COc1cccc(CNc2ccc(S(=O)(=O)Nc3cc(C)on3)cc2)c1O,inactive
12,CCCNC(=O)C(CC)n1nc(CC)n2c(cc3oc(C)cc32)c1=O (stereo not drawn),inactive
13,CCCN1CCc2nc(N3CCN(C)CC3)ncc2C1,inactive
14,COc1ccc(/C=C2/C(=O)Nc3ccccc32)cc1O,inactive
15,COc1ccccc1CNC(=O)CN1CCCC(CO)(CC2CC2)C1 (stereo not drawn),inactive
16,COc1cccc(-c2nc(S(=O)(=O)c3ccc(C)cc3)c(NCc3ccccc3)o2)c1,inactive
17,Cc1c(P(=S)(c2ccccc2)c2ccccc2)[n+]2ccccc2n1CCCCc1ccccc1,inactive
18,O=C(Nc1ccc2ncnc(N3CCCCC3)c2c1)C1CCCCC1,inactive
19,CCCCNc1nc(C)nc2c1nc(-c1ccccc1)n2CCCCN(CC)CC,inactive
20,C[C@H]1CC[C@@H]2N(C1)C[C@@H]1[C@H]([C@@H](O)[C@H](O)[C@]3(O)[C@H]1C[C@@]14OC5(O)[C@@H](C[C@@H](O)[C@@H]31)[C@]4(C)CC[C@@H]5O)[C@]2(C)O,inactive
21,COc1ccc(C2=Nn3c(nnc3-c3ccccc3OC)SC2)cc1OC1CCCC1,inactive
